The full list was thinned out, with hits kept by preference.
aSyn yeast rescue: rescues yeast growth from alpha-synuclein toxicity | hit rate 0.02% among 94,000 | S. cerevisiae alpha-synuclein toxicity rescue, BacTiter-Glo growth, 24 h | Potency, µM (doses to about 46.1 µM), actives largely listed as activators; active = well fitted activation curve with a large enough effect; also: 0% is about no effect
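Growth restoration measured by BacTiter-Glo luminescence after 24 hr at 30 deg C; alpha-synuclein yeast, raffinose-pregrown to mid-log, were added at OD600=0.02 in galactose medium onto pinned compounds.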
* = called active by the depositor; i = inactive. Potency is read from the fitted curve at half-maximal effect.

SMILES	aSyn yeast rescue
Cc1ccc(CNC(=O)CSc2ncc(S(=O)(=O)c3ccc(C)c(Cl)c3)c(=O)[nH]2)cc1	i
CCOC(=O)c1ccccc1NC(=O)N1CCCn2nc(C)cc21	i
O=C(Cn1c(SCC(=O)Nc2ccc(F)cc2)nc2ccccc21)NCc1ccccc1Cl	i
CCCN(CCC)CCCNC(=O)c1cc2c(=O)oc3ccc(C)cc3c2s1	13µM*
Cc1ccc(NC(=O)c2cc(S(=O)(=O)N3CCCCCC3)ccc2F)cc1F	i
Cc1cc(C)cc(Oc2nc3c(C)cccn3c(=O)c2/C=C(\C#N)c2nc3ccccc3s2)c1	i
Cc1ccc2c(=O)cc(C(=O)Nc3nc4ccc(Cl)cc4s3)oc2c1C	i
Cn1nnc2c(N3CCN(c4cccc(Cl)c4)CC3)ncnc21	i
Cc1cccc(NC(=O)C(=O)NCC(c2ccc3c(c2)OCO3)N2CCOCC2)c1C (configuration not stated)	i
CCOc1ccc(NC(=O)NC(CC)Cn2nnc3ccccc3c2=O)cc1 (configuration not stated)	i
O=C(NCCCN1CCN(c2cccc(Cl)c2)CC1)Nc1ccccc1C(F)(F)F	i
O=C(COc1ccccc1)NCC(c1ccc(Cl)cc1)N1CCCCC1 (configuration not stated)	i
COc1ccccc1NC(=O)C(=O)NCC(c1ccc2c(c1)OCO2)N1CCOCC1 (configuration not stated)	i
Cc1cccc(Cn2c(=O)n(CC3CCC(C(=O)N4CCOCC4)CC3)c(=O)c3sccc32)c1 (configuration not stated)	i
O=C(NCCc1csc(-c2ccc(F)cc2)n1)c1cccs1	i
Cc1ccc(C)c(N2CCN(CCCNC(=O)c3ccc4nc(N5CCCCC5)sc4c3)CC2)c1	i
Cc1nn(S(=O)(=O)c2ccc(C(C)(C)C)cc2)c(C)c1S(=O)(=O)N1CCC(C)CC1	i
Cc1ccc(S(=O)(=O)c2nc(-c3ccc(F)cc3)oc2SCC(=O)c2ccccc2)cc1	i
CCN(CCCNC(=O)c1cc2cc3cc(C)ccc3nc2s1)c1cccc(C)c1	i
CCOC(=O)c1cccc(NC(=O)CCc2c(C)nn(-c3ccc(N4CCOCC4)nn3)c2C)c1	i
CC(C)Cn1c(=O)c2ccccc2n2c(CCC(=O)Nc3ccc(F)cc3)nnc12	i
CCN1CCN(CCCNC(=O)Cn2c(-c3cccs3)cc3cc(F)ccc32)CC1	i
COc1ccc(CNC(=O)Cn2c(=O)nc(-c3ccccc3)c3ccccc32)cc1OC	i
Cc1ccc(CCNC(=O)CS(=O)Cc2nc(-c3cccs3)oc2C)cc1 (configuration not stated)	i
Cc1nc2ccn(Cc3cccnc3)c(=O)c2cc1C(=O)NCc1ccccc1	i
SMILES	aSyn yeast rescue
COc1ccc(-c2cn3c(n2)sc2cc(C(=O)Nc4cccc(SC)c4)ccc23)cc1	i
Cn1nc(-c2ccc(OCC(=O)Nc3cccc(C(F)(F)F)c3)cc2)c2ccccc2c1=O	i
CCN(CC)S(=O)(=O)c1ccc(NC(=O)NCc2noc3ccc(C)cc23)cc1	i
Cc1cc(C)c(S(=O)(=O)NCC(c2ccco2)S(=O)(=O)c2cccs2)c(C)c1 (configuration not stated)	i
CC1=C(C(=O)OC2CCCC2)C(c2c(F)cccc2Cl)CC(=O)N1 (configuration not stated)	i
CCc1ccccc1NC(=O)N1CCc2c([nH]c3ccccc23)C1c1ccc(C)cc1 (configuration not stated)	i
COCCNc1ccc(-c2nc(-c3ccncc3)no2)cc1[N+](=O)[O-]	i
CC(C)Oc1ccc(CNC(=O)c2cccc(NC(=O)c3nsc4ccccc34)c2)cc1	i
COc1ccc(Br)cc1CNCc1c(C(=O)O)c(C)n(Cc2ccccc2C)c1C	i
O=C(NC1CCCCC1)c1cc2c(Cl)nc3ccccc3c2s1	i
O=C(Cc1ccccc1)N(Cc1cccnc1)c1nc2c(Cl)cccc2s1	14µM*
CCOC(=O)c1ccccc1NC(=O)CSc1nc2cn(CC)nc2c(=O)n1Cc1ccc(Cl)cc1	i
Cc1cccc(C)c1NC(=O)c1ccc2c(c1)nnn2C1CCCC1	i
COc1cc(-c2nc3cnccn3c2Nc2ccc(C(C)C)cc2)ccc1O	i
O=C(C1COc2ccccc2O1)N(Cc1cccnc1)c1nc2c(Cl)cccc2s1 (configuration not stated)	i
CCOc1ccc(N2CC(c3nc4ccccc4n3CCCOc3ccccc3OC)CC2=O)cc1 (configuration not stated)	i
COc1cccc(CNS(=O)(=O)c2c(C)nc3scc(C)n3c2=O)c1	i
O=C(Oc1ccc(F)cc1)c1nc(SCc2ccccc2F)ncc1Cl	i
Cc1ccc(CNC(=O)c2cc3c(=O)oc4ccc(C)cc4c3s2)cc1	i
Cc1ccc(CCNC(=O)CS(=O)Cc2nc(-c3ccccc3C)oc2C)cc1 (configuration not stated)	i
O=C(CCC1CCCC1)N1CCc2c([nH]c3ccccc23)C1c1ccc(F)cc1 (configuration not stated)	i
CC(=O)c1cccc(NS(=O)(=O)c2cccc(S(=O)(=O)c3ccc(Br)cc3)c2)c1	i
CCc1ccc(CNC(=O)c2cnc3sc(N4CCCCCC4)nn3c2=O)cc1	i
O=C(CSc1oc(-c2ccc(F)cc2)nc1S(=O)(=O)c1ccccc1)c1ccc(Cl)cc1	i
Cc1ccc(-c2nc(S(=O)(=O)c3ccc(C)cc3)c(SCC(=O)c3ccccc3)o2)cc1	18µM*
SMILES	aSyn yeast rescue
CCOc1ccc(-c2csc(/C(C#N)=C/c3ccc(Br)cc3)n2)cc1	i
Cc1c(C(=O)Nc2ccc(F)c(F)c2)oc2ccc(S(=O)(=O)N(C)C3CCCCC3)cc12	i
COc1ccc(-c2nc3c(C#N)c[nH]n3c2NC2CCCC2)cc1	i
O=C(NCCc1csc(-c2cccc(F)c2)n1)c1cccs1	i
CC(NC(=O)C1CCN(C(=O)c2ccc(-n3ccc4ccccc43)s2)CC1)c1ccccc1 (configuration not stated)	i
CC(C)Cc1ccc(S(=O)(=O)N2CCC(c3ccncc3)CC2)cc1	i
COc1ccc(-n2c(=O)c3ccc(C(=O)NCc4ccc(C)cc4)cc3n(CC(=O)Nc3cccc(F)c3)c2=O)cc1	i
COc1ccc(-n2ccnc(NCc3cccs3)c2=O)cc1OC	i
CCc1ccc(-c2nc(CS(=O)CC(=O)NCCc3ccc(C)cc3)c(C)o2)cc1 (configuration not stated)	20µM*
COc1cccc2sc(N(Cc3cccnc3)C(=O)COc3ccccc3)nc12	i
Cc1onc(-c2ccc(Br)cc2)c1C(=O)Nc1ccc(Br)cc1F	i
Cc1ccc(NC(=O)c2cc(S(=O)(=O)NC3CCCCCC3)ccc2F)cc1F	25µM*
COc1ccc(-c2cc(C(C)=O)c(C)n2CCC(=O)NCc2ccc(F)cc2)cc1	i
CCc1ccc(S(=O)(=O)Nc2cccc(-c3ccc(N4CCC(C)CC4)nn3)c2)s1	i
CCOc1ccccc1Oc1nc(C)nc2c1oc1ccccc12	i
CC(=O)c1cccc(NCc2ccccc2-c2nnc(-c3ccccc3)o2)c1	i
C=Cc1ccc(Cn2c(C(=O)O)c(CNC3CCCCC3)c3ccc(C)cc32)cc1	i
CSc1ccc(C2c3[nH]c4ccccc4c3CCN2C(=O)CCc2ccccc2)cc1 (configuration not stated)	i
CC(=O)c1c(C)oc2c(Br)cc(NS(=O)(=O)c3ccc(Br)cc3)cc12	i
CC(C)Cn1cc(C(=O)N2CCN(c3cccc(Cl)c3)CC2)c2c3ccccc3n(C)c2c1=O	i
Cc1ccc(-n2nc(C(=O)N3CCN(c4cc(Cl)ccc4C)CC3)c(=O)n(C)c2=O)cc1	i

Screening results from PubChem BioAssay.
